Results from PubChem BioAssay AID624296 (National Center for Advancing Translational Sciences (NCATS), 2012).
Hit rate of the full screen: of about 350,000 compounds, about 9,900 (2.8%) were called active. About 15% were inconclusive and are not listed. The call rests on the fitted dose curve; in most records, active means well fitted activation curve with a large enough effect; inconclusive means small, poorly fitted or top-dose-only effect; inactive means no such curve, though single readings can be large or run the other way. Only a selection was taken, and actives are over-represented in it overall.

Experiment: A quantitative high throughput screen for small molecules that induce DNA re-replication in MCF 10a normal breast cells. Further: nearly all actives have a fitted effect of over 50% in size. On activity, positive = re-replication: % of control where 0% means no effect.
Conditions: MCF 10A DNA re-replication, Hoechst nuclear intensity, 48 h; series mostly up to 46.1 µM; activity, positive = re-replication: at the top concentration
Potency means the concentration at half of the fitted maximal effect.

| SMILES | activity, positive = re-replication | Potency |
| --- | --- | --- |
| CC(C)(C)OC(=O)N[C@H](C(=O)OC(C)(C)C)c1ccc(Br)cc1 | 2.13% (inactive) |  |
| COc1ccc(C2=NN(C(C)=O)C(c3ccccc3)C2)cc1 (stereo not drawn) | 7.74% (inactive) |  |
| Cc1ccc(S(=O)(=O)N2CCN(C(=O)CN3C(=O)NC(C)(c4ccc(Cl)cc4)C3=O)CC2)c(C)c1 (stereo not drawn) | -1.48% (inactive) |  |
| Cn1cccc1C(=O)OCC(=O)NCCc1ccccc1 | -4.88% (inactive) |  |
| CCOc1cc(NC(=O)c2ccccc2C(=O)O)c(OCC)cc1NC(=O)c1ccccc1F | 3.86% (inactive) |  |
| Cc1cc(NCc2ccco2)n2c(nc3ccccc32)c1C#N |  | 16.4 µM (active) |
| O=C(COC(=O)c1c(Cl)cccc1Cl)Nc1cccc(S(=O)(=O)NC2=NCCCCC2)c1 | 3.95% (inactive) |  |
| CC(=O)N(C1=C(Cl)C(=O)c2ccccc2C1=O)c1ccc(C(=O)O)cc1 |  | 5.8 µM (active) |
| O=S(=O)([N-]c1nc2ccccc2nc1-[n+]1ccc(Cc2ccccc2)cc1)c1ccc(Br)s1 |  | 9.2 µM (active) |
| S=C(Nc1ccccc1)Nc1ccc2ccccc2c1 | 18.6% (inactive) |  |
| O=C(N/N=C/c1coc2ccccc2c1=O)c1cc2ccccc2o1 | 17.6% (inactive) |  |
| O=C(CSc1nc2ccccc2[nH]1)Nc1nc(-c2ccccc2)c(-c2ccccc2)o1 | 0.359% (inactive) |  |
| CCN(CC)CCCNC(=O)c1ccc2c(=O)n(Cc3ccc4c(c3)OCO4)c(=S)[nH]c2c1 |  | 23.1 µM (active) |
| CCOC(=O)C1=C(CN2CCc3ccccc32)NC(=O)NC1c1cccc([N+](=O)[O-])c1 (stereo not drawn) | -3.56% (inactive) |  |
| c1ccc2c(c1)OC1OC2Oc2ccccc21 | -3.33% (inactive) |  |
| Cc1ccc(NC(=O)CCCNC(=O)c2ccc(Cl)cc2)cc1S(=O)(=O)N1CCCCC1 | 29.3% (inactive) |  |
| O=C1COc2ccc(C(=O)CSc3ccc(Br)cc3)cc2N1 | -6.85% (inactive) |  |
| COc1ccc(-c2oc(/N=C/N3CCCC3)c(C#N)c2-c2ccc(OC)cc2)cc1 | 4.62% (inactive) |  |
| CN1CCN(C(=O)C2=C[C@H](c3ccc4c(c3)OCO4)C[C@H](OCc3ccc(CO)cc3)O2)CC1 |  | 8.2 µM (active) |
| COc1ccc(Nc2ccc3ccccc3c2)cc1 |  | 23.1 µM (active) |
| O=C(Nc1cc(C(F)(F)F)ccc1Cl)C(=O)N1CCCCC1 | -0.549% (inactive) |  |
| Cc1csc(SCC(=O)N(c2ccccc2)C(C)C)n1 | 15.8% (inactive) |  |
| Cc1nnc(N/N=C/c2ccccn2)[nH]c1=O |  | 2.59 µM (active) |
| NS(=O)(=O)c1ccc(CNC(=O)c2cccc(S(=O)(=O)N3CCc4ccccc43)c2)cc1 | 2.06% (inactive) |  |
| CC(=O)c1c(N2CCOCC2)nc(=S)n(Cc2ccccc2)c1C | -6.16% (inactive) |  |
| COC1=NC2=NCCN2C(OC)=N1 | 0.601% (inactive) |  |

| SMILES | activity, positive = re-replication | Potency |
| --- | --- | --- |
| Cc1ccccc1C1CC(c2cccs2)=NN1S(C)(=O)=O (stereo not drawn) | -23.5% (inactive) |  |
| O=S(=O)(c1ccc(SCc2ccc(Br)cc2)nc1)N1CCOCC1 | 1.47% (inactive) |  |
| CCOc1ccc(-c2n[nH]c(C)c2-c2ccccn2)c(O)c1 | 25.8% (inactive) |  |
| COc1ccc(-c2cc3ncccc3cn2)cc1 | 11.1% (inactive) |  |
| O=C(NCc1ccc2c(c1)OCO2)c1cc([N+](=O)[O-])ccc1N1CCOCC1 |  | 5.8 µM (active) |
| CC1(C)C(=O)CCC2(C)C1=CCC1C2C(=O)CC2(C)C1CCC2(O)C(=O)CO (stereo not drawn) | -0.698% (inactive) |  |
| C=CC(=O)OCCOCCOCCOCCOC(=O)C=C |  | 5.8 µM (active) |
| CC(C)(C)S(=O)(=O)N1Cc2cc(CO)cc(CCO)c2[C@H]1CCO | -6.05% (inactive) |  |
| CC[C@]12c3[nH]c4cc(CCC(=O)N(C)C)ccc4c3CCN1C(=O)[C@@H](CC(=O)NCc1ccco1)C[C@@H]2C(=O)N1CCN(C(=O)c2ccco2)CC1 | -30.6% (inactive) |  |
| O=C1OC[C@@H]2CCCN2C(=O)[C@H](CC(=O)N(CCO)Cc2ccccc2)C/C=C\CC[C@@H]1Cc1ccc(F)cc1 | 2.42% (inactive) |  |
| C[C@H]1CN([C@@H](C)CO)C(=O)Cc2cc(NC(=O)Cc3ccccc3)ccc2O[C@H]1CN(C)S(=O)(=O)c1cccs1 | 5.07% (inactive) |  |
| FC(F)(F)c1cc(-c2cccs2)nc(NCc2ccco2)n1 | 13.3% (inactive) |  |
| CCOC(=O)C1CCN(CC(=O)Nc2ccc(OC)c(S(=O)(=O)N3CCCCC3)c2)CC1 | -0.144% (inactive) |  |
| Cc1nc(N)sc1-c1ccccc1 | -9.51% (inactive) |  |
| CCC1(C)Cc2c(sc3nc(SC)[nH]c(=O)c23)CO1 (stereo not drawn) | -1.6% (inactive) |  |
| CCCCN(C(=O)C(CCSC)N1C(=O)c2ccccc2C1=O)c1c(N)n(CCC)c(=O)[nH]c1=O (stereo not drawn) | 5.35% (inactive) |  |
| Cc1ccc(NC(=O)CC(=O)Nc2ccc(C)cc2)cc1 | 2.57% (inactive) |  |
| Cn1nc(-c2ccccc2)c(CSc2cccc(Cl)c2)c1Cl |  | 5.17 µM (active) |
| Nc1nnc2c(C(F)(F)F)nc3ccccc3n12 | -1.13% (inactive) |  |
| O=C(Nc1c(Br)cc2c(c1Br)Cc1ccccc1-2)C(F)(F)F | 14.3% (inactive) |  |
| O=C(c1ccc(S(=O)(=O)NCc2ccco2)cc1)N1CCN(c2ccccc2)CC1 | 3.64% (inactive) |  |
| O=C(N/N=C\c1cccnc1)c1cc(-c2ccccc2)nc2c(Cl)cccc12 |  | 7.31 µM (active) |
| Cn1nc(C(=O)OCC(=O)N(Cc2ccccc2)C(C)(C)C)c2ccccc2c1=O | 6% (inactive) |  |
| O=C(O)C(c1cccs1)C1(O)CCCCC1 (stereo not drawn) | 0.694% (inactive) |  |
| CCCC(=O)NC(=S)Nc1ccc(CN2CCOCC2)cc1 |  | 0.651 µM (active) |
| CCC(=O)Nc1ccc(C(=O)Nc2cccc(OC)c2)cc1 | -24% (inactive) |  |

| SMILES | activity, positive = re-replication | Potency |
| --- | --- | --- |
| COc1ccccc1N1CC(C(=O)Nc2ccc(S(=O)(=O)N3CCOCC3)cc2)CC1=O (stereo not drawn) | -0.803% (inactive) |  |
| COc1cc(OC)cc(-c2c(C#Cc3ccsc3)c3cc(-c4ccc(OC)cc4F)ccc3n2C)c1 |  | 0.326 µM (active) |
| CCCCC[C@@H]1C=C(C(=O)O)[C@H](c2ccc(C#N)cc2)N1S(=O)(=O)c1ccc(C)cc1 | -1.83% (inactive) |  |
| C=CCn1c(SCc2c(C)noc2C)nc2sc3c(c2c1=O)CCC(C)C3 (stereo not drawn) |  | 3.66 µM (active) |
| COc1ccc(CCNC(=O)c2cc(-c3ccc4c(c3)OCO4)on2)cc1OC | -10.3% (inactive) |  |
| CS(=O)(=O)c1ccc(C(=O)NNC(=O)c2cccs2)cc1 | -4.4% (inactive) |  |
| CCN(CC)S(=O)(=O)c1ccc(OC)c(NC(=O)CCc2c(C)noc2C)c1 | -0.0933% (inactive) |  |
| CCOC(=O)N1CCN(CCC(=O)Nc2cc(OC)ccc2OC)CC1 | 1.69% (inactive) |  |
| CCOC(=O)c1cnc(-n2nc(C)cc2C)nc1Nc1cccc(C(C)=O)c1 | 0.919% (inactive) |  |
| Cc1cccc(NC(=O)CN2CCN(C(=O)C3CCN(C(=O)/C=C/c4ccccc4)CC3)CC2)c1C | 2.04% (inactive) |  |
| Cc1ccccc1-c1ccc(Nc2ccc(C(=O)N3CCOCC3)cc2)nn1 | -1.59% (inactive) |  |
| O=C(Nc1sc2c(c1C(=O)O)CCC2)c1ccccc1F | 0.128% (inactive) |  |
| O=C1NC(c2ccncc2)Nc2sc3c(c21)CCCC3 (stereo not drawn) | 11.3% (inactive) |  |
| O=C(Nc1ccccc1)/C(=C/c1ccc([N+](=O)[O-])cc1)NC(=O)c1ccccc1 | -1.1% (inactive) |  |
| O=C(OCc1ccc(Br)cc1)c1cccc(-c2nnc(-c3ccccc3)o2)c1 | 4% (inactive) |  |
| NS(=O)(=O)c1ccc(CCNC(=O)c2ccc(Cl)c(S(=O)(=O)N3CCCCCC3)c2)cc1 | 20.2% (inactive) |  |
| O=C(Nc1nnc(CCc2ccccc2)s1)C1CCCO1 (stereo not drawn) | -6.69% (inactive) |  |
| CC(=O)Nc1cccc(C(=O)Nc2nc(C)cs2)c1 | -2.89% (inactive) |  |
| Cc1ccc(C(C[N+](=O)[O-])c2c(C)cc3ccccn23)cc1 (stereo not drawn) |  | 20.6 µM (active) |
| O=C(CSc1nnc(Nc2ccccc2F)s1)NC1CCCC1 | 13.4% (inactive) |  |
| CC(C)n1c(-c2cccs2)nc2ccccc21 | 8.1% (inactive) |  |
| COc1ccc2nc(Nc3nc(-c4cc5ccccc5oc4=O)cs3)sc2c1 |  | 5.8 µM (active) |
| Cc1c(C(=O)N/N=C/c2ccccc2)[nH]c2c([N+](=O)[O-])cccc12 |  | 4.11 µM (active) |
| CC(C)Oc1ccc(CC(=O)NNC(=S)Nc2ccc(Br)cc2)cc1 |  | 16.4 µM (active) |
| Cc1cc(C)c(C=NNc2nc3c([nH]2)c(=O)n(C)c(=O)n3C)c(C)c1 | -1.32% (inactive) |  |
| Cc1ccccc1SCC(=O)OCC(=O)N1CC(=O)Nc2ccccc21 | -1.01% (inactive) |  |

| SMILES | activity, positive = re-replication | Potency |
| --- | --- | --- |
| O=C(Nc1cccnc1)c1ccc(Cl)c([N+](=O)[O-])c1 |  | 20.6 µM (active) |
| O=C(Nc1nc(-c2ccncc2)cs1)C1COc2ccccc2O1 (stereo not drawn) | 3.86% (inactive) |  |
| CCOC(=O)CSC1=C(C#N)C(c2sccc2C)CC(=O)N1 (stereo not drawn) |  | 2 µM (active) |
| Cc1ccc(-c2nnc(-c3ccc(NC(=O)c4cccs4)cc3)o2)cc1 | 23.4% (inactive) |  |
| CSCCC(NC(=O)COc1ccccc1)C(=O)OCc1ccc(Cl)cc1 (stereo not drawn) | -3.5% (inactive) |  |
| COc1ccc(C(C(O)C(=O)c2c[nH]c3ccccc23)N2CCN(c3ccccc3)CC2)cc1 (stereo not drawn) | 20.1% (inactive) |  |
| O=C(CSc1nc2ccccc2c(=O)[nH]1)Nc1nc(-c2ccc(Br)cc2)cs1 | 16.4% (inactive) |  |
| COc1cc(/C=N/NC(=O)c2cc(-c3ccccc3C)nc3ccccc23)cc(OC)c1O | -1.21% (inactive) |  |
| CC(=O)NCc1ccc(-c2csc(NC(=O)CCCc3nc4ccccc4c(=O)[nH]3)n2)cc1 | -0.541% (inactive) |  |
| CC(C)CCN1CCN=C1N(C)C | -20.8% (inactive) |  |
| Cc1ccc(NC(=O)CCC(=O)N2CCC(c3ccccc3)=N2)cc1S(=O)(=O)N1CCCCC1 |  | 18.4 µM (active) |
| O=C(O)c1ccc(S(=O)(=O)c2ccccc2)s1 | -18.7% (inactive) |  |
| O=C(Nc1cccc(F)c1)c1cc(-c2ccco2)nc2ccccc12 | 6.3% (inactive) |  |
| Cc1ccc(-c2noc(CC(c3ccccc3)c3ccccc3)n2)cc1 | 19.8% (inactive) |  |
| O=C(COc1ccccc1F)NNC(=O)c1cc(Br)ccc1Cl | -8.12% (inactive) |  |
| O=S(=O)(Nc1ncnc2sccc12)c1cccc(F)c1 | 7.7% (inactive) |  |
| COc1ccc(CNC(=O)COC(=O)c2c(C)nn(-c3ccccc3)c2C)cc1OC | -1.39% (inactive) |  |
| CCN(C(=O)CSc1nnnn1-c1ccc(OC)cc1)C1CCS(=O)(=O)C1 (stereo not drawn) | 5% (inactive) |  |
| CNC(=S)NNC(=O)c1oc2nc(-c3ccccc3)cc(-c3ccco3)c2c1N | 21.2% (inactive) |  |
| Cc1ccc(-c2cc(C(=O)Nc3nn[nH]n3)c3ccccc3n2)c(C)c1 | -0.175% (inactive) |  |
| CC(=O)c1sc(NC(=O)CCCOc2ccccc2C)nc1C | -8.51% (inactive) |  |
| O=C(NCCC1CCCCN1S(=O)(=O)c1ccc(F)cc1)C(=O)NC1CC1 (stereo not drawn) | 0.164% (inactive) |  |
| CC(NC(=O)c1ccc(S(=O)(=O)Nc2ccccc2)cc1)c1ccc(S(N)(=O)=O)cc1 (stereo not drawn) | 3.04% (inactive) |  |
| Cc1ccc(S(=O)(=O)N2[C@@H](c3ccccc3F)C(C(=O)O)=CC[C@H]2c2ccc(Cl)cc2)cc1 |  | 7.31 µM (active) |
| Cc1ccccc1-c1nc(C#N)c(NCc2ccco2)o1 | -0.678% (inactive) |  |
